Screening data as filed in PubChem BioAssay.
NOMO-1 viab = STK33 inhibitor candidate reducing NOMO-1 cell viability; 37,000 tested, 7.5% active; inhibition, % (concentration not given with the values); NOMO-1 AML viability, CellTiter-Glo luminescence, 72 h; in the data active means inhibition above about 80%
PD-1 reverse act = reversal of PD-1 mediated T-cell inhibition; primary human CD4 T cells, PD-L1 beads, CellTiter-Glo 96 h; activation, % (concentration not given with the values); 29,000 tested, under 10 active; AID 2316; call rule not given here;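 further: 0% = median vehicle wells and 100% = positive control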
STK33 kin inh = human STK33 kinase inhibition | Q9BYT3 | inhibition, % at 12.5 µM | 27,000 tested, 0.44% active | ADP-Glo luminescence, MBP substrate; in the data active means inhibition above about 20%
Target sequence (Q9BYT3 whole entry, looked up): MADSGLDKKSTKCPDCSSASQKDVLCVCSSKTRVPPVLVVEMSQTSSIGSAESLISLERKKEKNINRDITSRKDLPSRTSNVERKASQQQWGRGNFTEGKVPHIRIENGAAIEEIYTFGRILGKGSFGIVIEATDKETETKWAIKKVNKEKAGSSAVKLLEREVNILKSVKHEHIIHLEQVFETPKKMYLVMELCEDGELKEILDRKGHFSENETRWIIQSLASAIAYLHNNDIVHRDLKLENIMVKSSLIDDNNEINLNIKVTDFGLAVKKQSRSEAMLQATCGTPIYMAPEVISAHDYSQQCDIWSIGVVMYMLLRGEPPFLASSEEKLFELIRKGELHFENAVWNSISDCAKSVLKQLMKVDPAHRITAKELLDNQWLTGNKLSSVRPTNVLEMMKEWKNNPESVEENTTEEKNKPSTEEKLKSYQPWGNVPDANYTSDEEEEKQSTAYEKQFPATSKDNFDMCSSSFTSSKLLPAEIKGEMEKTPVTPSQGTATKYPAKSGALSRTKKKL
An asterisk follows results filed as active; ? = inconclusive; nt = no result given. This is one part of a sample in which hits are shown more often than they occur.

SMILES | NOMO-1 viab | PD-1 reverse act | STK33 kin inh
COc1ccc(N(C(=O)C2CCCCC2)S(=O)(=O)c2cc(OC)ccc2OC)cc1 | -16.7 | -1.8 | 3.7
C[C@@H]1CN([C@H](C)CO)C(=O)Cc2cc(N(C)C)ccc2O[C@@H]1CN(C)Cc1ccc(Oc2ccccc2)cc1 | 117.7* | -3.0 | -0.7
COC(=O)c1c(NC(=O)c2ccc(N(C)S(=O)(=O)c3ccc(C)cc3)cc2)sc2c1CCCC2 | -18.4 | nt | -2.9
C[C@@H]1CN([C@H](C)CO)C(=O)c2cc(NC(=O)Nc3cccc4ccccc34)ccc2O[C@@H]1CN(C)Cc1ccncc1 | 14.9 | 0.9 | nt
Cc1ccccc1-c1nnc(SCC(=O)Nc2sc3c(c2C#N)CCCC3)n1C | 16.5 | 0.6 | -2.2
Cc1cc(O)c(C)c2c1Oc1c(C)c(O)cc(C)c1C(=O)O2 | 37.6 | 0.8 | 23.1*
C[C@H]1CN([C@@H](C)CO)C(=O)Cc2cc(NS(=O)(=O)c3ccc(Cl)cc3)ccc2O[C@H]1CN(C)CC1CC1 | 9.1 | 0.9 | 4.2
C[C@@H]1CN([C@@H](C)CO)C(=O)c2cccc(NC(=O)c3nc4ccccc4s3)c2O[C@H]1CN(C)S(=O)(=O)c1ccccc1 | 14.8 | -3.0 | nt
CC(C)n1cnc2c(NCc3ccccc3)nc(NCCCO)nc21 | nt | 2.4 | nt
C[C@H]1CN([C@@H](C)CO)C(=O)Cc2cc(NS(C)(=O)=O)ccc2O[C@@H]1CN(C)Cc1ccc(Cl)c(Cl)c1 | 97.8* | nt | -1.9
C[C@H](CO)N1C[C@H](C)[C@@H](CN(C)Cc2ccc3c(c2)OCO3)Oc2c(NC(=O)c3ccc(-c4nccs4)cc3)cccc2C1=O | 65.6 | -2.9 | nt
CCn1c(SCC(=O)Nc2cccc(C(=O)O)c2)nnc1-c1ccc(Cl)cc1Cl | 31.4 | 1.6 | -1.8
Cc1ccc(-n2c(SCC(=O)Nc3ccc(F)c(F)c3)nnc2-c2ccc(Cl)cc2)cc1 | ? | nt | 1.7
COC(=O)C(CC#Cc1ccc2c(c1)[C@]1(C(=O)N2)[C@H](c2ccc(OCCO)cc2)N2[C@H](c3ccccc3)[C@H](c3ccccc3)OC(=O)[C@H]2[C@@H]1C(N)=O)C(=O)OC | nt | nt | 17.0
C[C@H]1CN([C@@H](C)CO)C(=O)c2cc(NC(=O)Nc3ccc(C(F)(F)F)cc3)ccc2O[C@@H]1CN(C)C(=O)Nc1ccc(C(F)(F)F)cc1 | 122.1* | -2.9 | nt
O=C(CN1C(=O)c2ccccc2C1=O)c1ccc(C(F)(F)F)cc1 | -16.0 | 3.3 | nt
Cc1ccc(Cl)c(NC(=O)NCCN2CCN(c3ccccc3[N+](=O)[O-])CC2)c1 | 37.6 | nt | -0.7
CCn1c(SCC(=O)Nc2ccc(C)cc2Br)nnc1-c1ccc(Cl)cc1 | 10.7 | -0.5 | 3.5
CS(=O)(=O)N(CC(=O)Nc1ccccc1C(=O)O)c1cccc(Cl)c1 | 4.1 | -0.6 | 3.0
FC(F)(F)c1cc(-c2ccc3ccccc3c2)no1 | 88.1* | 0.4 | nt
O=C1c2ccccc2C(=O)N1CCCc1nc2c3c4c(sc3ncn2n1)CCCCC4 | 6.6 | 0.4 | -1.6
O=C(Nc1ccc(Cl)cc1)NC(Cc1ccccc1)C(=O)O (stereo unspecified) | -0.9 | -0.4 | -2.5
Cc1cc(C(=O)CSc2ncn[nH]2)c(C)n1-c1cc(F)ccc1F | 21.1 | 1.8 | 0.0
C/C=C(/C)C(=O)O[C@H]1C=C(C)C[C@H](OC(=O)c2ccc(O)cc2)C2[C@](O)(C(C)C)CC[C@@]21C (stereo partly specified) | 122.5* | -5.8 | -4.7
C[C@@H]1CN([C@@H](C)CO)C(=O)Cc2cc(NC(=O)NC3CCCCC3)ccc2O[C@@H]1CN(C)Cc1ccccc1 | 4.0 | 0.3 | 0.5
SMILES | NOMO-1 viab | PD-1 reverse act | STK33 kin inh
C[C@@H]1CN([C@@H](C)CO)C(=O)Cc2cc(NC(=O)Nc3cccc4ccccc34)ccc2O[C@@H]1CN(C)Cc1ccc(Cl)c(Cl)c1 | 128.6* | -5.3 | 4.5
C[C@@H]1CN([C@H](C)CO)C(=O)c2cccc(NS(=O)(=O)c3ccc(Cl)cc3)c2O[C@@H]1CN(C)Cc1ccc(C(=O)Nc2ccccc2N)cc1 | 125.6* | -3.1 | nt
O=C(/C=C/c1ccc(O)cc1)c1ccc(O)cc1O | 56.9 | nt | 49.6*
CCN(CC(=O)Nc1ccc(Br)cc1F)S(=O)(=O)c1ccc2ccccc2c1 | 6.3 | nt | 1.0
O=C1C=CC(=O)N1c1ccccc1 | 113.7* | -7.4 | nt
CCCn1nnc(NC(=O)COc2ccc(C)cc2)n1 | 14.3 | 0.5 | -0.4
C[C@@H]1CN([C@@H](C)CO)C(=O)c2cc(NC(=O)Nc3ccccc3)ccc2O[C@@H]1CN(C)C(=O)Nc1cccc2ccccc12 | 67.2 | -5.0 | nt
CCn1c2ccccc2c2cc(NC(=O)COc3ccc([N+](=O)[O-])cc3)ccc21 | -27.4 | nt | 1.2
C[C@H]1CN([C@@H](C)CO)C(=O)c2cc(NC(=O)Nc3cccc4ccccc34)ccc2O[C@@H]1CN(C)C(=O)Nc1ccc(C(F)(F)F)cc1 | 85.9* | -5.0 | nt
Cc1ccc(S(=O)(=O)Nc2ccc3c(c2)C(=O)N([C@@H](C)CO)C[C@H](C)[C@@H](CN(C)Cc2ccc(C(=O)Nc4ccccc4N)cc2)O3)cc1 | 65.1 | -1.7 | nt
COc1ccc(NC(=O)C(C(=O)Nc2ccc(OC)cc2)C23CC4CC(CC(C4)C2)C3)cc1 | 47.8 | 0.3 | nt
O=C(Cn1ncc2ccccc2c1=O)Nc1cccc([N+](=O)[O-])c1 | -7.2 | 3.4 | -3.1
C[C@@H]1CN([C@H](C)CO)C(=O)c2cc(NS(=O)(=O)c3cccs3)ccc2O[C@@H]1CN(C)Cc1ccc(C(=O)Nc2ccccc2N)cc1 | 110.1* | -2.5 | nt
Cn1c(SCC(=O)c2ccc(Cl)cc2)nnc1-c1ccccc1O | 17.1 | -1.9 | 0.7
C[C@H](CO)N1C[C@H](C)[C@H](CN(C)Cc2ccc(Oc3ccccc3)cc2)Oc2c(NC(=O)Nc3ccc(F)cc3)cccc2C1=O | 32.0 | -1.7 | nt
C[C@H]1CN([C@@H](C)CO)C(=O)Cc2cc(NC(=O)Nc3ccccc3)ccc2O[C@H]1CN(C)Cc1ccc(C(=O)Nc2ccccc2N)cc1 | 139.4* | -3.9 | nt
COc1ccc2c(c1)CCC1C2CCC2(C)C1C[C@@H](O)C2O (stereo partly specified) | 3.7 | nt | 2.2
C[C@@H]1CCCCO[C@@H](CN(C)S(=O)(=O)c2ccc(F)cc2)[C@@H](C)CN([C@H](C)CO)C(=O)c2cc(NS(=O)(=O)c3ccc(F)cc3)ccc2O1 | 68.3 | -10.3 | 4.8
Cc1ccc(S(=O)(=O)Nc2ccc3c(c2)CC(=O)N([C@H](C)CO)C[C@H](C)[C@H](CN(C)Cc2ccc(Oc4ccccc4)cc2)O3)cc1 | 110.5* | 2.9 | 8.3
Cc1ccc(-c2nn(C)c(=O)c3ccccc23)cc1CNC(=O)CN1C(=O)c2ccccc2C1=O | 19.6 | -0.5 | 4.1
Cc1nc(SCC(=O)c2cc3ccccc3oc2=O)c(C#N)c(C)c1C | 109.8* | nt | -2.7
COc1cccc2sc(=NC(=O)CC34CC5CC(CC(C5)C3)C4)n(C)c12 | -1.6 | 1.7 | nt
CCOC(=O)C1=C(c2ccccc2)NC(=S)NC1CC (stereo unspecified) | 32.0 | -1.5 | nt
C[C@@H]1CCCCO[C@@H](CN(C)S(=O)(=O)c2ccc(Cl)cc2)[C@@H](C)CN([C@H](C)CO)C(=O)c2cc(NS(=O)(=O)c3ccc(F)cc3)ccc2O1 | 102.9* | nt | 5.5
O=C(CSc1nnc(COc2ccccc2)o1)Nc1ccccc1 | 13.6 | 0.1 | nt
O=c1c(-c2nn[nH]n2)coc2ccccc12 | 30.9 | 0.5 | nt
C[C@H]1CN([C@@H](C)CO)C(=O)Cc2cc(NS(=O)(=O)c3cccs3)ccc2O[C@H]1CN(C)Cc1ccc(-c2ccccc2)cc1 | 114.6* | -2.0 | 9.6
CCc1nc(SCC(=O)Nc2ccc(Br)cc2)n[nH]1 | -3.0 | -1.4 | 0.8
N#C/C(=C\c1ccc(O)c(O)c1)C(=O)c1ccc(O)c(O)c1 | 45.6 | 1.3 | 30.6*
